Experimental data as given in PubChem BioAssay.
Active and inactive are the calls of the source.

Columns and labels:
[1] = optical density shifts of acrAB sulA E. coli – strain DRC41, OD650, 48 h, E. coli filamentation inducer project, primary screen (AID 1152); settings: higher = more signal, called active from +8 up or from −8 down;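 note: E. coli MC1000 strain DRC41 lacking acrAB efflux pump and sulA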
[2] = probe aLefty1 binding on compound microarray – biochemical, small-molecule microarray, 635/667 nm fluorescence, primary screen (AID 1153); settings: higher = more signal;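 note: score merges spot fluorescence with signal-to-noise ratio from the scanned slide images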
[3] = plasmodial surface anion channel blockers, osmotic lysis – cell-based, P. falciparum Indochina, OD700, 1 h, primary screen (AID 1154); settings: P. falciparum Indochina infected RBC osmotic lysis, higher = more signal, called active from +8 up or from −8 down
[4] = plasmodial surface anion channel blockers, osmotic lysis – cell-based, P. falciparum Indochina, OD700, 2 h, primary screen (AID 1155);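 note: lysis reports solute entry through the parasite surface anion channel PSAC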; settings: P. falciparum Indochina infected erythrocytes, higher = more signal, called active from +8 up or from −8 down
[5] = changes in parasitized red cell lysis, either direction – P. falciparum Indochina, OD700, 3 h, PSAC antagonist project, primary screen (AID 1156); settings: P. falciparum-infected erythrocytes, osmotic lysis, higher = more signal, called active from +8 up or from −8 down
[6] = plasmodial surface anion channel blockers, osmotic lysis – cell-based, P. falciparum Indochina, OD700, 18 h, primary screen (AID 1157); settings: P. falciparum Indochina infected erythrocytes, osmotic lysis OD700, 18 h; higher = more signal, called active from +8 up or from −8 down
[7] = S6 kinase pathway phospho-S6 level changes – cell-based, A549, cytoblot, luminescence, serum-stimulated, primary screen (AID 1158); settings: 5 h, higher = more signal;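 note: serum-stimulated A549 lung adenocarcinoma cells; signal is phosphorylated S6 detected by cytoblot immunostaining with HRP secondary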
[8] = biological target: NADPH oxidase 2 (Homo sapiens) (UniProt P04839); experiment: compounds shifting NOX2 Amplex Red fluorescence – cell-based, HEK293-NOX2, PMA-stimulated, NOX inhibitor project, primary screen (AID 1159); settings: 45 min, higher = more signal, called active from +8 up or from −8 down; note: test concentration not given here
Sequence of NADPH oxidase 2 (Homo sapiens) (P04839 whole entry, looked up): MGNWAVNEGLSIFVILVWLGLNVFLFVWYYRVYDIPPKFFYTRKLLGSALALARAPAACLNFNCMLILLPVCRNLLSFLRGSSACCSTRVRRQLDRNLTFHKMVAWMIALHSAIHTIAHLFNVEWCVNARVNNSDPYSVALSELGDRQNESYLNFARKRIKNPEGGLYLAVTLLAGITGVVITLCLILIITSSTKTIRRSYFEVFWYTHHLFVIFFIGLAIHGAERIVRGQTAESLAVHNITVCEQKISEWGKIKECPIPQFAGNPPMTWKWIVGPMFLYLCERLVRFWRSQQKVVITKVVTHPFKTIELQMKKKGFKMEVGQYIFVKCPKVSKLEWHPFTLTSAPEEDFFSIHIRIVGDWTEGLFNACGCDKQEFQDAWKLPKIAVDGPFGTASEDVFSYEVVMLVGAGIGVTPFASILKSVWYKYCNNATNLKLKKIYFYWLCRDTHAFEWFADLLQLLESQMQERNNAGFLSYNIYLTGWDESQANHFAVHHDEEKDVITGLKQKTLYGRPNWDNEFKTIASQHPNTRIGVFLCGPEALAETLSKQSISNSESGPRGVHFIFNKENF

[9] = biological target: NADPH oxidase 4 (Homo sapiens) (UniProt Q9NPH5); experiment: compounds shifting NOX4 Amplex Red fluorescence – cell-based, HEK293-NOX4, tetracycline-induced, NOX inhibitor project, primary screen (AID 1160); settings: HEK293-NOX4, Amplex Red H2O2 fluorescence, 45 min; higher = more signal, called active from +8 up or from −8 down
Sequence of NADPH oxidase 4 (Homo sapiens) (Q9NPH5 whole entry, looked up): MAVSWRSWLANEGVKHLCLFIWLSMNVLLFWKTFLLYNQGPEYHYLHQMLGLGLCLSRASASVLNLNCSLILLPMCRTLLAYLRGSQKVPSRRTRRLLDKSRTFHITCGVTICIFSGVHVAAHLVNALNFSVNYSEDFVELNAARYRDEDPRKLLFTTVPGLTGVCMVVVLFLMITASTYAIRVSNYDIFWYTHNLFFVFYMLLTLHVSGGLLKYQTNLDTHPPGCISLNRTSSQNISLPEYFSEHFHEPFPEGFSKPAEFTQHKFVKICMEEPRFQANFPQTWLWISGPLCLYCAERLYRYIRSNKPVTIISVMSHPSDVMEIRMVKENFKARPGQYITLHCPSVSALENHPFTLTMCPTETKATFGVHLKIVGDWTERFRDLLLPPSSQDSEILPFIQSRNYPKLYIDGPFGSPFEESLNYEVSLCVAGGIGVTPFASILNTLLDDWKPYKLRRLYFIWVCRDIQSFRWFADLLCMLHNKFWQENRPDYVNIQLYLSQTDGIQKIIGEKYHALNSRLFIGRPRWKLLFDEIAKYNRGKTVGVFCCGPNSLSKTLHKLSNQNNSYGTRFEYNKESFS

[10] = biological target: NADPH oxidase 5 (Homo sapiens) (UniProt Q96PH1); experiment: compounds shifting NOX5 Amplex Red fluorescence – cell-based, HEK293-NOX5, NOX inhibitor project, primary screen (AID 1161); settings: HEK293-NOX5, ionomycin, 45 min, higher = more signal
Sequence of NADPH oxidase 5 (Homo sapiens) (Q96PH1 whole entry, looked up): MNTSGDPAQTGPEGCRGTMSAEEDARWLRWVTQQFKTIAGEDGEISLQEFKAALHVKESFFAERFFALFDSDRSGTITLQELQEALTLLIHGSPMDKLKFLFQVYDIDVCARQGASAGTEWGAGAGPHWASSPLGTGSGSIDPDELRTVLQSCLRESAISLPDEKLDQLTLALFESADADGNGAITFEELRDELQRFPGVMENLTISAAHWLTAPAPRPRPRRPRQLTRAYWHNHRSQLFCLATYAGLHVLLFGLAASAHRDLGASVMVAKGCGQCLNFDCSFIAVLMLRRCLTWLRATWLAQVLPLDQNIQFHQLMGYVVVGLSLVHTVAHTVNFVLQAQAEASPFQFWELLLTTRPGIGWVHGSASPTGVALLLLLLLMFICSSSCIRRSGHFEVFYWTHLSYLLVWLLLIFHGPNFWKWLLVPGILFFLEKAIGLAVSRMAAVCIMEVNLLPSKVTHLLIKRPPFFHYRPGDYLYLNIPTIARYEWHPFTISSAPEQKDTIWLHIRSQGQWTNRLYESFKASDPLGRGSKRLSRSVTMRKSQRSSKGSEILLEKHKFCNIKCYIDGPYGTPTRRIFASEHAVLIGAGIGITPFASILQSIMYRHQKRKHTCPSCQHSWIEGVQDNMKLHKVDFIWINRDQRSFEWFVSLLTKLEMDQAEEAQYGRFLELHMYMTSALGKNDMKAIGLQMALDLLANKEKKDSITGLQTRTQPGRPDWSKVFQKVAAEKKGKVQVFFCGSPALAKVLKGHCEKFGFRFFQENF

| Structure (SMILES) | z-score [1] | composite z-score [2] | z-score [3] | z-score [4] | z-score [5] | z-score [6] | z-score [7] | z-score [8] | z-score [9] | z-score [10] |
| --- | --- | --- | --- | --- | --- | --- | --- | --- | --- | --- |
| O=C(O)C1=CC[C@H]2C(=O)N(c3ccccc3)C(=O)[C@@H]12 | -0.569 (inactive) | 0.348 | 0.61 (inactive) | 1.11 (inactive) | -0.803 (inactive) | 0.707 (inactive) | -1 | 0.536 (inactive) | -0.267 (inactive) | -0.253 |
| O=C1N(Cc2ccccc2)c2ccccc2C[C@@]12N=C(c1ccc(OCCCO)cc1)O[C@H]2c1ccccc1 | -1.12 (inactive) | 0.383 | 10.8 (active) | 2.67 (inactive) | 3.39 (inactive) | 1.03 (inactive) | 0.075 | 1.92 (inactive) | 0.112 (inactive) | -1.67 |
| CN(C)CCCCCCNC(=O)[C@@H]1C[C@@H]2C(=O)N[C@@H](CCCC[N+](C)(C)C)C(=O)N2[C@@H]1c1cccc(OCCO)c1 | 1.44 (inactive) | 0.0651 | 5.12 (inactive) | -0.16 (inactive) | 1.47 (inactive) | -1.04 (inactive) | 2.66 | -0.0444 (inactive) | 0.249 (inactive) | 1.55 |
| CC(C)C(=C=CC[C@H](O)c1cccc(OCCO)c1)C[C@H](O)c1ccccn1 | 1.21 (inactive) | 0.21 | 7.72 (inactive) | 0.631 (inactive) | 1.96 (inactive) | 0.626 (inactive) | 0.468 | -1.57 (inactive) | 0.362 (inactive) | -1.13 |
| COC(=O)[C@H]1N=C(c2ccc(OCCCO)cc2)O[C@H]1c1ccccc1N=[N+]=[N-] | -0.33 (inactive) | 0.527 | 29.3 (active) | 24.7 (active) | 2.2 (inactive) | 4.48 (inactive) | 0.352 | -1.69 (inactive) | -0.0764 (inactive) | -2.1 |
| COC(=O)C(CC#Cc1ccc2c(c1)[C@]1(C(=O)N2)[C@H](C(=O)N2CCCCCCC2)[C@H]2C(=O)O[C@H](c3ccccc3)[C@H](c3ccccc3)N2[C@@H]1c1ccc(OCCO)cc1)C(=O)OC | -0.215 (inactive) | 3.14 | 13.7 (active) | 2.51 (inactive) | -5.71 (inactive) | 0.588 (inactive) | -0.779 | 0.985 (inactive) | 0.827 (inactive) | 1.6 |
| COc1ccc([Si](C)(C)[C@H]2[C@H](CC(=O)N3CCC[C@H]3CO)O[C@@]3(C(=O)N(C)c4c(Br)cc(C)cc43)[C@@H]2C)cc1 | -0.437 (inactive) | 1 | 2.11 (inactive) | 0.179 (inactive) | -0.192 (inactive) | 0.62 (inactive) | 0.488 | 0.951 (inactive) | 0.657 (inactive) | 3.04 |
| COC(=O)[C@@]1(Cc2ccc(F)cc2)[C@H]2c3cc(C(=O)N4CCCC4)n(CCSCCO)c3C[C@H]2CN1C(=O)c1ccccc1 | -0.683 (inactive) | 0.433 | 1.37 (inactive) | 0.367 (inactive) | 0.189 (inactive) | 0.618 (inactive) | 0.332 | 0.639 (inactive) | -0.179 (inactive) | -0.345 |
| O=C1O[C@H](c2ccccc2)[C@H](c2ccccc2)N2[C@H]1[C@@H](C(=O)Nc1nc3ccccc3s1)[C@]1(C(=O)Nc3ccccc31)[C@H]2c1ccccc1OCCO | 0.185 (inactive) | 0.347 | 7.3 (inactive) | 5.1 (inactive) | -5.41 (inactive) | 1.79 (inactive) | 0.354 | 1.47 (inactive) | 0.862 (inactive) | 1.86 |
| COCCOC(=O)N1C(=O)[C@@]2(c3cc(C#CCNC(N)=O)ccc31)[C@H](c1ccc(O)cc1)N1[C@H](c3ccccc3)[C@H](c3ccccc3)OC(=O)[C@H]1[C@@H]2C(=O)N1CCc2cc(OC)c(OC)cc2C1 | -0.872 (inactive) | 0.208 | 1.67 (inactive) | 0.13 (inactive) | 0.018 (inactive) | 0.148 (inactive) | -0.0879 | 1.15 (inactive) | -0.909 (inactive) | 0.891 |
| CC(C)C[C@@H]1NC(=O)[C@@H]2C[C@H](C(=O)NCCCCCCNC(=O)CS)[C@H](c3ccc(O)cc3)N2C1=O | 0.81 (inactive) | 0.197 | 4.25 (inactive) | -0.506 (inactive) | 0.75 (inactive) | -1.54 (inactive) | 0.0377 | 0.569 (inactive) | 0.943 (inactive) | -0.706 |
| Cc1c(NC(=O)/C(C#N)=C/C=C/c2ccc([N+](=O)[O-])cc2)c(=O)n(-c2ccccc2)n1C | 0.0351 (inactive) | 0.277 | 2.74 (inactive) | 0.636 (inactive) | 0.206 (inactive) | 0.598 (inactive) | -0.279 | -0.696 (inactive) | 0.0994 (inactive) | 0.714 |
